From PubChem BioAssay (EPA / NIEHS)
Activity calls are given as the source filed them. Rule for the calls: active = hit-call score of the fitted dose curve at least 0.9, where 1 is the maximum; inactive = score below 0.9.

Test: ATG_Sox_CIS: Attagene CIS-FACTORIAL HepG2 Assay for human SRY-box transcription factor (SOX) (AID 2282960)
Conditions: HepG2 Attagene cis-factorial SOX reporter, mRNA; actives raise or lower the signal
Method: ATG_CIS is a cell-based, multiplexed-readout assay that uses HepG2, a human liver cell line, with measurements taken at 24 hours after chemical dosing in a 24-well plate.ATG_Sox_CIS is one of 52 assay component(s) measured or calculated from the ATG_CIS assay. It is designed to make measurements of mRNA induction, a form of inducible reporter, as detected with fluorescence intensity signals by Reverse transcription polymerase chain reaction (RT-PCR) and Capillary electrophoresis technology.Data from the assay component ATG_Sox_CIS was analyzed into 1 assay endpoint. This assay endpoint, ATG_Sox_CIS, was analyzed with bidirectional fitting relative to DMSO as the negative control and baseline of activity. Using a type of inducible reporter, measures of mRNA for gain or loss-of-signal activity can be used to understand the reporter gene at the transcription factor-level as they relate to the gene SOX1. Furthermore, this assay endpoint can be referred to as a primary readout, because this assay has produced multiple assay endpoints where this one serves a reporter gene function. To generalize the intended target to other relatable targets, this assay endpoint is annotated to the dna binding intended target family, where the subfamily is HMG box protein.
Human liver HepG2 cells are transiently transfected with multiple reporter transcription units (MRTUs) in 6-well plates using FuGene 6 reagent (Roche; 3 ml FuGene/1 mg DNA). The MRTU constructs are regulated by a cis-regulating element (promoter). […] A major difference between the CIS and TRANS system is that in CIS activities of endogenous TFs are measured, whereas the TRANS assay evaluates changes in activities of exogenous, chimeric NR-Gal4 proteins. […] At the end of 24 hour incubation, total RNA was isolated using TriZol reagent (Invitrogen). The isolated RNA is then reverse-transcribed using oligo(dT) primer and Mo-MLV reverse transcriptase (Invitrogen) with DNAse I (Ambion) treatment for 30 min. The one-tenth of the produced cDNA was amplified by PCR using Taq DNA polymerase (Invitrogen) and two reporter sequence-specific primers. The PCR products were fluorescently labeled by primer extension with 6-arboxyfluorescein (6-FAM) 5'-labeled reporter sequence-specific primer (2 min at 95 C, 20 s at 68 C and 10 min at 72 C) and these products were digested with 5U of HpaI (New England Biolabs) for 2h at 37 C. The fragments were purified using Qiaquick PCR columns (Qiagen), analyzed on an ABI 3130xL genetic analyzer (Applied Biosystems) with peak positions identified by using a set of X-rhodamine (ROX)-labeled MapMarker1000 molecular weight standards (BioVentures). The raw capillary electrophoresis data was processed using Attagraph software (Attagene).

Compound	outcome	AC50
CCOP(=S)(OCC)SCSc1ccc(Cl)cc1	inactive	
OCC(F)(F)OC(F)(F)C(F)(F)OC(F)(F)C(F)(F)OC(F)(F)F	inactive	
CC(C)(C)c1ccccc1OP(=O)(Oc1ccccc1)Oc1ccccc1	inactive	
CCCCC(CC)COP(=O)(Oc1ccccc1)Oc1ccccc1 (stereo not given)	inactive	
O=c1ssc(Cl)c1Cl		50.1 µM (active)
CCCCN(CCCC)N=O	inactive	
Cc1cccc(N)c1	inactive	
CCOc1ccc(C(C)(C)COCc2cccc(Oc3ccccc3)c2)cc1	inactive	
CC(Cl)(Cl)C(=O)O	inactive	
CC1=C(C(=O)Nc2ccccc2)S(=O)(=O)CCO1	inactive	
CC(=O)CCc1ccc2c(c1)OCO2	inactive	
CO/N=C(/C(=O)OC)c1ccccc1COc1ccccc1C	inactive	
COC(=O)C(F)(F)C(F)(F)OC(F)(C(F)(F)F)C(F)(F)OC(F)=C(F)F (stereo not given)	inactive	
O=P(OCC(Br)CBr)(OCC(Br)CBr)OCC(Br)CBr (stereo not given)	inactive	
Cc1ccc([N+](=O)[O-])cc1C	inactive	
CCC1(c2ccccc2)C(=O)N=C(O)NC1=O (stereo not given)	inactive	
CCOP(=S)(Oc1ccc([N+](=O)[O-])cc1)c1ccccc1 (stereo not given)	inactive	
CC(C)CBr	inactive	
Clc1ccc(Oc2ccccc2)cc1	inactive	
Cc1ccc2c(c1N)C(=O)c1ccccc1C2=O	inactive	

Compound	outcome	AC50
O=P1(N(CCCl)CCCl)NCCCO1 (stereo not given)	inactive	
N#Cc1ccc(O)cc1	inactive	
CCCCN(CC)C(=O)SCCC	inactive	
O=C(O)C(F)(F)OC(F)(F)C(F)(F)OC(F)(F)F	inactive	
ClC(Cl)(Cl)c1ccccc1	inactive	
CCOC(=O)c1ccccc1C(=O)OCC	inactive	
Cn1[nH]nnc1=S	inactive	
O=C(O)C(F)(F)OC(F)(F)C(F)(F)OC(F)(F)C(=O)O	inactive	
O=NN1CCCC1	inactive	
ClC1=C(Cl)C2(Cl)C3C(Cl)C(Cl)CC3C1(Cl)C2(Cl)Cl (stereo not given)	inactive	
O=P(Oc1ccccc1)(Oc1ccccc1)Oc1ccccc1	inactive	
Cc1ccc(N)cc1N	inactive	
COCCOCCO	inactive	
O=C(O)CF	inactive	
CC(C)(C)OOC(C)(C)C	inactive	
Nc1ccc([N+](=O)[O-])cc1Cl	inactive	
CC(Cl)CN(C)C (stereo not given)	inactive	
COP(N)(=S)OC	inactive	
O=S(=O)(F)C(F)(F)C(F)(F)C(F)(F)C(F)(F)C(F)(F)C(F)(F)C(F)(F)C(F)(F)F	inactive	
CC(C)(C)N(NC(=O)c1ccc(Cl)cc1)C(=O)c1ccccc1	inactive	
